# High-throughput results: PubChem, several laboratories
# Peg3 prom inh: Peg3 promoter-driven luciferase inhibitors, primary screen, cell-based, HeLa, luciferase luminescence | HeLa PEG-Prom luciferase reporter, overnight | inhibition, % at 20 µM | 360,000 tested, 1.7% active;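 active means inhibition of at least 50% at 20 µM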
# MITF TRPM1 inh: inhibitors of MITF-dependent TRPM1 promoter reporter, primary screen, cell-based, SK-MEL-5, single point, luciferase; inhibition, % at 12.5 µM; 330,000 tested, 0.83% active; SK-MEL-5 TRPM1 promoter luciferase, 24 h; AID 488899, 2010;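 active means mean inhibition across replicates of 60% or more, whatever share of single replicates reaches that level; inconclusive means some that reach 60%, reason not given; inactive means mean inhibition across replicates below 60%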
# Shn3 inh set2: reduction of Shn3 3'UTR firefly luciferase signal, primary screen, Schnurri-3 inhibitor project, cell-based, Clone20 osteoblasts, set 2; Clone20 osteoblast Shn3 3'UTR firefly luciferase, 24 h; inhibition, % at 12.5 µM; 360,000 tested, 0.52% active;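 active means mean inhibition of at least 75% with every replicate also reaching 75%; inconclusive means mean inhibition at least 75% but some replicate below; inactive means mean inhibition below 75%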;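 further: 0% = median of neutral control wells and 100% = pilot-screen positive control compound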
# HIF-2a block: HIF-2a reporter inhibitors, primary screen, luminescence, 786-0 RCC cells. 786-0 RCC cells HIF-2a reporter, luciferase luminescence, overnight. inhibition, % at 18.8 µM. 360,000 tested, 0.72% active. AID 624352, 2012;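 active means inhibition of the luminescence signal of 40% or more relative to plate controls, in a single-dose primary screen at 18.75 µM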
# CF NFkB block: inhibitors of PAF-induced NF-kB signaling, primary screen, cell-based, GFP fluorescence, uHTS; KKLEB NF-kB-GFP reporter, GFP fluorescence overnight; inhibition, % at 5 µM; 360,000 tested, 0.86% active; AID 588850, 2011;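 active means at least 50% inhibition at 5 µM, scaled per plate between neutral and stimulator controls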;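 further: PAF is a Pseudomonas aeruginosa culture filtrate used as stimulus; plate controls were PAF-stimulated DMSO wells for no effect and unstimulated DMSO wells for full effect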
# KKLEB tox: cytotoxicity in KKLEB CF airway cells, primary screen, cytotoxicity control for CF NF-kB inhibitor project, cell-based, uHTS, fluorescence assay plates; AID 602141, 2011; activity change (cytotoxicity), % at 5 µM; KKLEB CF airway cells viability, ATPlite luminescence, overnight; hits give low values; cells stimulated with P. aeruginosa culture filtrate; 360,000 tested, 0.36% active;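 active means corrected activity change at or below -50% at 5 µM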
# Mdm2 MdmX conf: retested Mdm2-MdmX interaction blockers, confirmation, cell-based, luminescence, single concentration, set 2. shares compounds with HIF-2a block. SaOS-2 split-luciferase Mdm2/MdmX complementation. inhibition, % at 8 µM. 740 tested, 99% active. AID 504601, 2011;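 active means mean inhibition of the luminescence signal across two replicates at or above 26 percent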
# Target sequence (O15151 whole entry, looked up): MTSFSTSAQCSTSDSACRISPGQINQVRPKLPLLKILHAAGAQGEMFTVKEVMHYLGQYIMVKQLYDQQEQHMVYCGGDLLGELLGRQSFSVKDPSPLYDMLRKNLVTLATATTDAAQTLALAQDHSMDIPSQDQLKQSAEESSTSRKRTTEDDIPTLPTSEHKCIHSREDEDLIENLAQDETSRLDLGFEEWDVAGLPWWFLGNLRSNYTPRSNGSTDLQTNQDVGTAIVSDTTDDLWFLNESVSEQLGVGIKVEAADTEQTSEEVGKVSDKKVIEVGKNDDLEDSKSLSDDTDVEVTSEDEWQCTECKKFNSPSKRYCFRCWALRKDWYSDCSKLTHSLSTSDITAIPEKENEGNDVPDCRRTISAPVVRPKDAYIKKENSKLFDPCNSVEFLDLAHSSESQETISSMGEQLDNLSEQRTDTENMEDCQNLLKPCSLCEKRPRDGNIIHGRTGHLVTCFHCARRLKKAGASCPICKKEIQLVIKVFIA
# Target sequence (Q00987 whole entry, looked up): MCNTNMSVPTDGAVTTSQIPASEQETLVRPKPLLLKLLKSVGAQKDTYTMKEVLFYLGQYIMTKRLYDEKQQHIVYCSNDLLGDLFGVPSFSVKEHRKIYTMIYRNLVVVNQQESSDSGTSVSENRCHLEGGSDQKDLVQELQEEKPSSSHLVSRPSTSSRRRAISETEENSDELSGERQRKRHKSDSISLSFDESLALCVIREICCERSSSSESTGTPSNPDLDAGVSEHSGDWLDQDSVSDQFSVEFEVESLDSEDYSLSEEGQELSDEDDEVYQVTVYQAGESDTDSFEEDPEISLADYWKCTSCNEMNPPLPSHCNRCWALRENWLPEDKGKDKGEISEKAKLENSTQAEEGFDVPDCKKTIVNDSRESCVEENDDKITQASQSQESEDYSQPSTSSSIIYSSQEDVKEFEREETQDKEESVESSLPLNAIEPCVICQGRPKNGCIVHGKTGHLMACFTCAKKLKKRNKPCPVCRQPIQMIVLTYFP
# HIF-2a conf: HIF-2a reporter inhibitor retest, confirmation, luminescence, 786-0 RCC cells | shares compounds with HIF-2a block | HIF-2a luciferase reporter luminescence, overnight | inhibition, % at 18.8 µM | 1,800 tested, 56% active | AID 651580, 2012;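 active means mean inhibition across four replicates of at least 40 percent at the single tested concentration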
# HIF-1a counter: HIF-1a luciferase reporter signal reduction – MiaPaCa-2 cells, single concentration, counter-screen for HIF-2a inhibitor project, confirmation; shares compounds with HIF-2a block; MiaPaCa-2 HIF-1a luciferase reporter, desferoxamine, overnight; inhibition, % at 18.8 µM; 1,800 tested, 72% active; AID 651589, 2012;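 active means mean inhibition of the reporter signal across four replicates at the single tested dose of 50% or more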
# An asterisk follows results filed as active; u = inconclusive; x = not tested or not shown. A selection: hits, their analogues and other compounds. The true share with any hit is near 2.8%.
SMILES,Peg3 prom inh,MITF TRPM1 inh,Shn3 inh set2,HIF-2a block,CF NFkB block,KKLEB tox,others
CN(C)c1ncnc2[nH]ncc12,2,-4,0,6,18,-7,
O=C(N/N=C\c1ccc(COc2ccc([N+](=O)[O-])cc2)o1)c1cccc(Cl)c1,23,-2,12,17,-9,-16,
FC(F)(F)c1cnc(NNC(=S)Nc2ccc(Cl)cc2)c(Cl)c1,37,50,18,48*,44,-23,HIF-2a conf=52*;HIF-1a counter=38
Cc1cccc(N2CCN(C(=O)c3ccc4nccnc4c3)CC2C)c1 (stereo not drawn),-2,1,16,4,19,6,
CCCS(=O)(=O)c1nc(S(=O)(=O)c2ccc(C)cc2)c(N2CCN(CCO)CC2)s1,17,18,-13,-4,-3,4,
O=C(COC(=O)COc1ccccc1)Nc1ncc([N+](=O)[O-])s1,-18,3,-7,-18,0,6,
C=CCOc1cccc(C(=O)/C=C2/C(=O)Nc3ccccc32)c1,85*,52,74,59*,86*,-52*,HIF-2a conf=59*;HIF-1a counter=105*
Oc1cc(OCc2ccccc2)ccc1-c1[nH]ncc1-c1ccccc1,18,4,35,57*,-5,4,HIF-2a conf=-12;HIF-1a counter=13
Cc1ccc2nc(NCC(=O)O)nc(-c3ccccc3)c2c1,1,5,25,28,28,-10,
COc1cc(C)cc(C(=O)C=Cc2ccccc2)c1O,-23,-28,15,-34,-8,-29,
COC(=O)[C@@]1(Cc2ccccc2)[C@H]2C(=O)N(Cc3ccccc3)C(=O)[C@H]2[C@H]2CN=C(SCc3ccc(Cl)cc3)N21,0,4,18,17,9,-9,Mdm2 MdmX conf=103*
Cc1cccc(CSC(Nc2ccc(F)cc2)=C(C#N)C#N)c1,62*,16,54,-2,42,-44,Mdm2 MdmX conf=94*
Cc1nn(-c2ccccc2)c(Cl)c1CN(C(=O)CCl)c1ccc(Cl)cc1,103*,91*,96*,96*,91*,-97*,HIF-2a conf=99*;HIF-1a counter=106*
O=C(Nc1ccccn1)c1ccc([N+](=O)[O-])o1,-6,-3,-29,-12,31,-4,
O=C(C[C@H]1C[C@H](C(=O)N2CCCCC2)[C@@]2(CCc3ccccc3)c3[nH]c4ccc(Cl)cc4c3CCN2C1=O)NCCCn1ccnc1,33,24,-15,76*,-1,6,HIF-2a conf=12;HIF-1a counter=98*
CC(=O)OC1c2ccccc2C(=O)N1Cc1ccccc1 (stereo not drawn),1,x,3,7,12,-31,
O=C(NC1CCCCC1)C(c1cccnc1)N(C(=O)CCl)c1ccccc1Cl (stereo not drawn),30,20,-14,30,10,-8,Mdm2 MdmX conf=103*
COC(=O)[C@@]1(C)[C@H]2C(=O)N(Cc3ccccc3)C(=O)[C@H]2[C@H]2CN=C(SCc3ccc(C#N)cc3)N21,4,-4,-12,10,-12,0,
COc1ccc(NC(=O)c2ccc(S(=O)(=O)N3CCOCC3)o2)cc1,-2,5,14,4,2,-1,
N#CCC(=N)N1CCN(c2ccc(F)cc2)CC1,-11,-1,-20,-32,-37,-2,
CC[C@@]1(C(=O)OC)N[C@H](CN(C)S(=O)(=O)c2ccc(-c3ccccc3)cc2)[C@@H]2C(=O)N(Cc3ccccc3)C(=O)[C@@H]21,-8,1,7,0,-4,0,Mdm2 MdmX conf=90*
O=C(Nc1ccc(N2CCN(C(=O)c3ccc(Cl)cc3)CC2)cc1)c1ccc([N+](=O)[O-])o1,104*,90*,98*,97*,96*,-78*,HIF-2a conf=87*;HIF-1a counter=107*
CCSc1nnc(N2C(=O)c3ccc(C(=O)c4ccc(C(=O)O)cc4)cc3C2=O)s1,-50,6,-57,12,-6,2,
CC12C=CC(=O)C=C1CCC1C2C(=O)C[C@@]2(C)C1CCC2(O)C(=O)CO (stereo partly drawn),-10,-5,9,2,12,1,
CCOc1c(Br)cc(CNc2ccc3c(c2)OCCO3)cc1OC,33,56,63,43*,33,-14,HIF-2a conf=40;HIF-1a counter=77*
SMILES,Peg3 prom inh,MITF TRPM1 inh,Shn3 inh set2,HIF-2a block,CF NFkB block,KKLEB tox,others
CCOC(=O)Cc1csc(NC(=S)NC(=O)c2ccc(F)cc2)n1,1,10,-17,86*,-12,-8,HIF-2a conf=89*;HIF-1a counter=59*
O=C(OCCN1C(=O)c2cccc3c(N4CCOCC4)ccc(c23)C1=O)c1ccc(Cl)cc1Cl,24,23,22,11,26,-23,
COc1ccc2cc3c(N)nn(C(=O)c4ccccc4Cl)c3nc2c1,10,34,8,43*,77*,-5,Mdm2 MdmX conf=99*;HIF-2a conf=20;HIF-1a counter=94*
NNC(=O)CCN1CCCCC1,-6,-5,-47,69*,-3,-3,HIF-2a conf=3;HIF-1a counter=-1
CCc1cc2c(-c3ccccc3)cc(=O)oc2cc1OC(C)C(C)=O (stereo not drawn),-8,-17,17,-24,22,-13,
CC(C)(C)OC(=O)N1CCC(CC2CC(c3cccc(Br)c3)=NO2)(C(=O)NCC2CCCCC2)CC1 (stereo not drawn),x,-12,15,x,x,x,
COc1ccc(-n2nc3c(N4CCC(C(=O)NCc5ccco5)CC4)nnc(C)c3c2C)cc1,-15,0,11,9,22,-6,
COc1ccccc1NC(=S)N=Nc1c(O)[nH]c2ccc(Br)cc12,92*,21,28,7,23,-18,Mdm2 MdmX conf=84*
Cc1ccc(/C=N/Nc2cccc(C(=O)O)c2)s1,35,52,20,62*,-18,10,HIF-2a conf=59*;HIF-1a counter=-73
Cc1ccccc1N1C(=O)c2cccc([N+](=O)[O-])c2C1=O,7,-15,0,14,-2,0,
CCOc1ccc(N=C(NN)c2ccc3ccccc3n2)cc1,3,14,33,49*,8,-5,HIF-2a conf=45*;HIF-1a counter=66*
COC(=O)[C@]12CCCCC=C1N(Cc1ccccc1)C(=O)[C@H](CC(=O)NCc1ccccc1)C2,x,x,x,-3,x,x,
